Results: the supplement of paper PMC11624193, “Coupling cellular drug-target engagement to downstream pharmacology with CeTEAM” (Nature Communications, 2024)
Structures can show the parent of a compound that is named as a salt.

Each compound was assayed against PARP1 L713F-nLuc biosensor (HCT116) (UniProt P09874) (assay: PARP1 L713F-nLuc/akaLuc ratio relative to DMSO control (biosensor stabilization) (fold change); higher = more PARP1 biosensor stabilization (target engagement / stabilizer), active = hit call of the paper). Conditions: stock concentration (mM; final µM = stock mM x 1): 10; 24 h;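 active = log2 fold change beyond 2 SD from the library mean after excluding viability outliers; inactive = within 2 SD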.
Sequence of PARP1 L713F-nLuc biosensor (HCT116) (P09874 whole entry L713F, looked up): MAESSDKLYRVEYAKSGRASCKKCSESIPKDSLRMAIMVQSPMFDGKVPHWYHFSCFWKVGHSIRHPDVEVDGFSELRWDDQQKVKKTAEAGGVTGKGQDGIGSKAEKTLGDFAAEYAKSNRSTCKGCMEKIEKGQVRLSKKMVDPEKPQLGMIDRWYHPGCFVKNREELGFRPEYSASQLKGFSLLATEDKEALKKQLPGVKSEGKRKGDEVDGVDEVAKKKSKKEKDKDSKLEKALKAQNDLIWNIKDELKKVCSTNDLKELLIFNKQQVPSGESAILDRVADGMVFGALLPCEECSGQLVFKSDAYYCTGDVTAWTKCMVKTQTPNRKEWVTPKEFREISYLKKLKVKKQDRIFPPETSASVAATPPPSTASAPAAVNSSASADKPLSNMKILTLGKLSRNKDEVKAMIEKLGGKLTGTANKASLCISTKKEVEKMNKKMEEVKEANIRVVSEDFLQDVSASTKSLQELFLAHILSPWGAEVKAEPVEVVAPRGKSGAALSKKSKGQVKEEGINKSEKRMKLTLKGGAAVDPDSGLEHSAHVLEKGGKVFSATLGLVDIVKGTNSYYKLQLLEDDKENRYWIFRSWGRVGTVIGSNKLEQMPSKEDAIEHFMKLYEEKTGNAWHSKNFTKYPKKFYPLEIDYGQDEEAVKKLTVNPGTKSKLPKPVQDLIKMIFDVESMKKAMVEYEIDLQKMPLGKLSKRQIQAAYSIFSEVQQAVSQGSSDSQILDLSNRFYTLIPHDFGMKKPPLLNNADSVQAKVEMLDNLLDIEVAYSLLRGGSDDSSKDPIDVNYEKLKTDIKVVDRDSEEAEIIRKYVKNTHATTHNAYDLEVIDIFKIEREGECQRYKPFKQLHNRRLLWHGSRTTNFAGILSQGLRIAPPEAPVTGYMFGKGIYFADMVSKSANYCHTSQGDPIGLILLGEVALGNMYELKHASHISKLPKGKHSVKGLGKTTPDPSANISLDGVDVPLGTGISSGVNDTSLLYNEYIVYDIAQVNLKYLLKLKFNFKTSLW

| SMILES | PARP1 L713F-nLuc/akaLuc ratio |
| --- | --- |
| CNC(=O)c1ccc2cc([C@@]3(O)CCn4cncc43)ccc2c1 [TAK-700 (Orteronel)] | 0.776 (inactive) |
| Cc1cc(-c2ncc(CC(=O)Nc3ccc(-c4cnccn4)cn3)cc2C)ccn1 | 1.03 (inactive) |
| O=S(=O)(c1cccc2cnccc12)N1CCNCC1 | 0.882 (inactive) |
| Cc1cccc(CC(=O)N2CCc3c2ccc(-c2cn(C)c4ncnc(N)c24)c3F)n1 | 1.05 (inactive) |
| NC(=O)c1cccc2cn(-c3ccc([C@@H]4CCCNC4)cc3)nc12 [Niraparib (MK-4827)] | 6.42 (active) |
| CC(C)=CC(=O)O[C@H]1Cc2cc3ccc(=O)oc3cc2OC1(C)C [Decursin] | 0.768 (inactive) |
| CC(=O)N1CCC(Nc2cc(C(=O)NC[C@H](O)CN3CCc4ccccc4C3)ncn2)CC1 | 0.707 (inactive) |
| Nc1ncn([C@@H]2O[C@H](CO)[C@@H](O)[C@H]2O)c(=O)n1 [Azacitidine] | 4.35 (active) |
| CC(C)(O)CNc1nc(Nc2ccnc(C(F)(F)F)c2)nc(-c2cccc(C(F)(F)F)n2)n1 [Enasidenib (AG-221)] | 1.96 (inactive) |
| CCS(=O)(=O)N1CCC([C@@H](C)n2c(C)c(C(=O)NCc3c(OC)cc(C)[nH]c3=O)c3ccccc32)CC1 (racemic) [CPI-169 (racemate)] | 1.12 (inactive) |
| O=C(O)CNC(=O)C1=C(O)CCN(Cc2ccc(Oc3ccc(Cl)cc3)nc2)C1=O | 1.22 (inactive) |
| NC(=O)[C@H](CCCN=C(N)CCl)NC(=O)c1ccccc1 [Cl-amidine (hydrochloride)] | 0.914 (inactive) |
| Cn1cc(C2=C(c3c4n(c5ccccc35)CCC(CN)C4)C(=O)NC2=O)c2ccccc21 (configuration not stated) [Bisindolylmaleimide X (hydrochloride)] | 0.725 (inactive) |
| COc1cc2ncnc(Nc3ccc(O)c(Br)c3)c2cc1OC | 0.973 (inactive) |
| NC(=O)c1ccccc1Nc1ccccc1 | 0.795 (inactive) |
| N#CCC1CCN(c2nc(Nc3ccc(N4CCC(O)CC4)cc3)c3c(=O)[nH]ncc3n2)CC1 [Gusacitinib] | 0.883 (inactive) |
| COc1ccc(Cn2ccc3ccc(C(=O)NO)cc32)cc1 | 1.04 (inactive) |
| NC(=O)C1CCN(CC(=O)Nc2ccc(Br)cc2)CC1 | 0.965 (inactive) |
| CCn1c(C(=O)N(C2CC2)C2CC2)cc2c3c(ncn3C)c(Nc3cc(C)n(C)n3)nc21 | 1.01 (inactive) |
| COc1cc(CCc2cc(NC(=O)c3ccc(N4CC(C)NC(C)C4)cc3)n[nH]2)cc(OC)c1 (configuration not stated) | 0.745 (inactive) |
| Cc1ccc(F)c(NC(=O)Nc2ccc(-c3cccc4[nH]nc(N)c34)cc2)c1 [Linifanib (ABT-869)] | 3.59 (active) |
| O=C(c1cccc(Br)c1)N1CCC(N2CCCC2)CC1 | 0.886 (inactive) |
| COc1ccc(C2CC(c3ccccc3)=NN2c2ccc(S(N)(=O)=O)cc2)cc1 (configuration not stated) | 1.29 (inactive) |
| C=CC(=O)N1C[C@@H](Nc2ncnc3[nH]ccc23)CC[C@H]1C [(2R,5S)-Ritlecitinib] | 1.05 (inactive) |
| CN1CCN(c2ccc(C(=O)Nc3ccc([C@@H]4C[C@H]4N)cc3)cc2)CC1 | 0.684 (inactive) |
| CN(C)[C@H]1CN(C2CCc3cccc(F)c32)C[C@@H]1c1ccc(N2CCN(S(C)(=O)=O)CC2)cc1 (some centres not stated) | 4.18 (active) |
| CNC(=O)c1ccc(C)c(-n2c(C)cc(OCc3ccc(F)cc3F)c(Br)c2=O)c1 | 0.728 (inactive) |
